# Where “and” joins values, the source holds several entries; their conditions need not be identical. Identical values can stand only once. Inconclusive results are not listed. Where a call stands in place of a potency, no number is given. The source holds several records for some structures; these can differ, active in one and inactive in another. Calls of active or inactive are those of the source. Unless noted, the call rests on the fitted dose curve; in most records, active means well fitted curve in the direction sought with a large enough effect; inconclusive means small, poorly fitted or top-dose-only effect, or another doubt; inactive means no such curve, though single readings can be large; an effect the other way counts as inactive or inconclusive.
# Key:
# [1] = Cell Viability - LYMP2-002 (AID 977);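 further: compound exposure lasted 24 h at 37 °C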
# Method in brief: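 Human lymphoblastoid LYMP2-002 cells, 2500 per well, exposed to compounds for 24 h at 37 C in complete medium; viability read as intracellular ATP by CellTiter-Glo luminescence, AC50 from Hill fits.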
# [2] = Cell Viability - LYMP2-006 (AID 978); further: nearly all actives have a fitted effect of over 60% in size
# Method in brief: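 Human lymphoblastoid cells, 2500 per well, were preincubated 5 hr at 37 C, then exposed to compounds for 24 hr at 37 C in complete medium. Viability was read as intracellular ATP by CellTiter-Glo luminescence; AC50 from Hill-equation fits of qHTS concentration-response data.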
# [3] = Cell Viability - LYMP2-007 (AID 979);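 further: cells exposed to compound for 24 h before reading; nearly all actives have a fitted effect of over 60% in size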; further: potency means the concentration at half of the fitted maximal effect
# Method in brief: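 Human lymphoblastoid cells (2500/well) were plated in complete medium, incubated 5 hr at 37 C, then exposed to compounds for 24 hr at 37 C. Intracellular ATP was read by CellTiter-Glo luminescence after 30 min at room temperature; AC50 from Hill fits.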
# [4] = Cell Viability - LYMP2-008 (AID 980); further: nearly all actives have a fitted effect of over 60% in size
# Method in brief: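 Human lymphoblastoid cells (2500/well) were plated, held 5 hr at 37 C, then exposed to compounds for 24 hr at 37 C in complete medium. Intracellular ATP was read by CellTiter-Glo luminescence; AC50 from Hill-fitted concentration-response.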
# [5] = Cell Viability - LYMP2-010 (AID 981); further: nearly all actives have a fitted effect of over 55% in size; further: potency means the concentration at half of the fitted maximal effect
# Method in brief: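 Human lymphoblastoid LYMP2-010 cells (2500/well) were preincubated 5 hr at 37 C, then exposed to compounds for 24 hr at 37 C in complete medium. Intracellular ATP was measured by CellTiter-Glo luminescence after 30 min at room temperature; AC50 from Hill-fitted concentration-response.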
# [6] = Cell Viability - LYMP2-012 (AID 982);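 further: cellular ATP by luciferase luminescence where a drop means cytotoxicity; cells exposed to compound for one day before reading; nearly all actives have a fitted effect of over 55% in size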; further: potency means the concentration at half of the fitted maximal effect
# [7] = Cell Viability - LYMP2-014 (AID 983); further: nearly all actives have a fitted effect of over 50% in size
# Method in brief: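 Human lymphoblastoid cells (2500/well) were pre-incubated 5 hr at 37 C, then exposed to compounds in complete medium for 24 hr at 37 C. Intracellular ATP was read by CellTiter-Glo luminescence after 30 min at room temperature; AC50 from Hill fits.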
# [8] = Cell Viability - LYMP2-016 (AID 984); further: nearly all actives have a fitted effect of over 55% in size
# Method in brief: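 Human lymphoblastoid cells (LYMP2-016), 2500/well in complete medium, preincubated 5 hr at 37 C, then compound-treated 24 hr at 37 C. Intracellular ATP read by CellTiter-Glo luminescence after 30 min at room temperature; AC50 from Hill-equation concentration-response fits.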
# [9] = Cell Viability - LYMP2-018 (AID 985);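 further: compound exposure lasted 24 hr at 37 °C; nearly all actives have a fitted effect of over 50% in size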; further: potency means the concentration at half of the fitted maximal effect
# Method in brief: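 Human lymphoblastoid cells (2500/well) were pre-incubated 5 hr at 37 C, then exposed to compounds for 24 hr at 37 C in complete medium. Viability was read as intracellular ATP by CellTiter-Glo luminescence; AC50 values came from Hill-equation fits.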
# [10] = Cell Viability - LYMP2-020 (AID 986); further: nearly all actives have a fitted effect of over 55% in size; further: potency means the concentration at half of the fitted maximal effect
# Method in brief: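 Human lymphoblastoid cells, 2500/well, were pre-incubated 5 hr at 37 C, then exposed to compounds for 24 hr at 37 C in complete medium. Intracellular ATP was read by CellTiter-Glo luminescence, and AC50 was derived by Hill fitting of concentration-response data.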
# [11] = Cell Viability - LYMP2-022 (AID 987); further: nearly all actives have a fitted effect of over 55% in size; further: potency means the concentration at half of the fitted maximal effect
# Method in brief: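 Human lymphoblastoid cells, 2500/well, preincubated 5 hr at 37 C, then exposed to compounds over a concentration range for 24 hr at 37 C in complete medium. Viability read as intracellular ATP by CellTiter-Glo luminescence after 30 min at room temperature; AC50 from Hill fits.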
# [12] = Cell Viability - LYMP2-024 (AID 988); further: nearly all actives have a fitted effect of over 60% in size; further: potency means the concentration at half of the fitted maximal effect
# Method in brief: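 Human lymphoblastoid cells (2500/well) in complete medium were preincubated 5 hr at 37 C, then exposed to compounds for 24 hr at 37 C. Intracellular ATP was read by CellTiter-Glo luminescence; AC50 from Hill-equation fits of concentration-response data.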
# [13] = Cell Viability - LYMP2-026 (AID 989); further: nearly all actives have a fitted effect of over 50% in size
# Method in brief: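 Human lymphoblastoid cells (2500/well) in complete medium were preincubated 5 hr at 37 C, then exposed to compounds for 24 hr at 37 C. Cellular ATP was read by CellTiter-Glo luminescence; AC50 from Hill-equation fits of concentration-response data.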
# [14] = Cell Viability - LYMP1-002 - Assay at 24 hr (AID 993); further: potency means the concentration at half of the fitted maximal effect
# Method in brief: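 Human lymphoblastoid LYMP1-002 cells, 2500/well in complete medium, were treated with compounds for 24 h at 37 C; intracellular ATP was read by CellTiter-Glo luminescence. AC50 values came from Hill-equation fits of qHTS concentration-response data.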
# [15] = Cell Viability - LYMP1-002 - Assay at 40 hr (AID 994); further: nearly all actives have a fitted effect of over 60% in size; further: potency means the concentration at half of the fitted maximal effect
# Method in brief: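 Human lymphoblastoid cells, 2500/well in complete medium, were preincubated 5 hr at 37 C, then exposed to compounds for 40 hr at 37 C. Intracellular ATP was read by CellTiter-Glo luminescence after 30 min at room temperature; AC50 from Hill-equation fits.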
# [16] = qHTS Assay for Lipid Storage Modulators (AID 1519; calls by dose curve); details: Drosophila S3 cells, BODIPY lipid droplet/cell ratio, laser cytometry, cells loaded with oleic acid
# Method in brief: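 Cells seeded at 5,000 per well were treated with compounds over a concentration series and loaded with oleic acid (400 uM, as added). Lipid droplet fluorescence (488 nm excitation, 500-530 nm channel) was read by laser-scanning cytometry and normalized to 20 uM Triacsin C.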
# [17] = target: Alpha-galactosidase A (Homo sapiens) (UniProt P06280); assay: Counterscreen for Glucocerebrosidase Inhibitors: qHTS Assay for Human alpha-Galactosidase at pH 4.5 (AID 992)
# Method in brief: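 Enzyme at 2 nM final was combined with compound (0.7 nM to 77 uM) and 80 uM 4-methylumbelliferyl alpha-D-galactopyranoside in 50 mM citric acid, 0.005% Tween-20, pH 4.5. After 20 min at room temperature, fluorescence was read (Ex 365/Em 440 nm); AC50 came from Hill fits.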
# [18] = target: alpha-glucosidase (Oryza sativa, rice) (UniProt Q653V4); assay: Counterscreen for Glucocerebrosidase Inhibitors: qHTS Assay for Rice alpha-Glucosidase at pH 5.0 (AID 997)
# Method in brief: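 Rice alpha-glucosidase (4 nM final) with 400 uM 4-methylumbelliferyl-alpha-D-glucopyranoside in citrate buffer pH 5.0, 20 min at room temperature, stopped at pH 10; fluorescence 365/440 nm, compounds 0.7 nM–77 uM, AC50 from Hill fits.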
# [19] = target: Alpha-galactosidase (Coffea arabica) (UniProt Q42656); assay: Counterscreen for Glucocerebrosidase Inhibitors: qHTS Assay for Coffee Bean alpha-Galactosidase at pH 5.9 (AID 998)
# Method in brief: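 Green coffee bean enzyme (2 nM) with 4-methylumbelliferyl alpha-D-galactopyranoside (80 uM) in 50 mM citric acid, 0.005% Tween-20, pH 5.9, 20 min at room temperature; compounds 0.7 nM–77 uM. Stopped at pH 10, fluorescence Ex365/Em440; Hill-fit AC50.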
# [20] = Validation of Assay for Modulators of Lamin A Splicing (AID 1459; active means well fitted curve in the direction sought with a large enough effect in the signal ratio; the % refers to the signal ratio;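 further: cells exposed to compound for two days before reading; ratio rise marks activators and ratio drop marks inhibitors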)
# Method in brief: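 S3 HeLa cells stably expressing a lamin A-EGFP splicing minigene and DsRed2 were seeded at 600 cells/well in Opti-MEM with 2% FBS, pin-dosed, and incubated 48 hrs at 37 °C, 5% CO2. Laser-scanning cytometry (488 nm) gave GFP/RFP total intensity ratio.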
# [21] = measured here: cell count channel max response
# [22] = measured here: lipid channel max response
# Chain of Alpha-galactosidase (Coffea arabica) (Q42656 whole entry, looked up): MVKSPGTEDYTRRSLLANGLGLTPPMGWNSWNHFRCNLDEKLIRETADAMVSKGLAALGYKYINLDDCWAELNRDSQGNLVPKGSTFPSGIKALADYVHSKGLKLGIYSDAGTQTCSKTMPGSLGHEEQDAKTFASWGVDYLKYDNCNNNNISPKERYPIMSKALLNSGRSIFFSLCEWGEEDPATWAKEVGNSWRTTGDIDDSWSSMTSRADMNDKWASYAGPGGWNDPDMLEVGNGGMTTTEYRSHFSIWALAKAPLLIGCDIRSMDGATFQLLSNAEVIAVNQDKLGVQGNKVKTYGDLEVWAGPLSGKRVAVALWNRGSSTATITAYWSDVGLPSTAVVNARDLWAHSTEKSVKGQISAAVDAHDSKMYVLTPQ
# Chain of Alpha-galactosidase A (Homo sapiens) (P06280 whole entry, looked up): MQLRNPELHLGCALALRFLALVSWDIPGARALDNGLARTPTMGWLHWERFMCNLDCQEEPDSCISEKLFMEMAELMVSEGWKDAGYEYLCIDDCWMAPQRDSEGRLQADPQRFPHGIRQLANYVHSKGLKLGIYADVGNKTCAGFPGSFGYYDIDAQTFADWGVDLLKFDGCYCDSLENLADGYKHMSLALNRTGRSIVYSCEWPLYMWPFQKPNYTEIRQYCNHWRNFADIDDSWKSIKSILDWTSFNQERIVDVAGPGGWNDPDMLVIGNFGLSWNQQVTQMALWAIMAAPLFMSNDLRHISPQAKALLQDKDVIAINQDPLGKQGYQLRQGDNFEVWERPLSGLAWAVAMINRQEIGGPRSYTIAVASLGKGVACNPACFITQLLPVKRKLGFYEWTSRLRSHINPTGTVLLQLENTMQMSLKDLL
structure (smiles),measurement,setting,value
COP(=O)(OC)OC=C(Cl)Cl,Potency,[1],inactive
same,Potency,[2],inactive
same,Potency,[3],inactive
same,Potency,[4],inactive
same,Potency,[5],inactive
same,Potency,[6],inactive
same,Potency,[7],inactive
same,Potency,[8],inactive
same,Potency,[9],inactive
same,Potency,[10],inactive
same,Potency,[11],inactive
same,Potency,[12],inactive
same,Potency,[13],inactive
same,Potency,[14],inactive
same,Potency,[15],12.6 µM (active) and inactive
Oc1ccc(Cl)cc1Sc1cc(Cl)ccc1O,Potency,[3],39.8 µM (active)
same,Potency,[5],39.8 µM (active)
same,Potency,[6],31.6 µM (active)
same,Potency,[9],39.8 µM (active)
same,Potency,[10],39.8 µM (active)
same,Potency,[15],50.1 µM (active)
Oc1c(Br)cc(Br)cc1Br,Potency,[1],inactive
same,Potency,[2],inactive
same,Potency,[3],inactive
same,Potency,[4],inactive
same,Potency,[5],inactive
same,Potency,[6],inactive
same,Potency,[7],inactive
same,Potency,[8],inactive
same,Potency,[9],inactive
same,Potency,[10],inactive
same,Potency,[11],inactive
same,Potency,[12],inactive
same,Potency,[13],inactive
same,Potency,[14],inactive
same,Potency,[15],inactive
CCC(=O)O[C@H]1CC[C@H]2[C@@H]3CCC4=CC(=O)CC[C@]4(C)[C@H]3CC[C@]12C,"activity change, negative = inhibition",[16]; at 25.7 µM (top of the series),0.757% (inactive)
same,max response,[16]; [21],2.96%
same,max response,[16]; [22],3.14%
COc1ccc(C(=O)N2CCCC2=O)cc1,outcome,[17],inactive
same,outcome,[18],inactive
same,outcome,[19],inactive
same,"activity change, negative = inhibition",[16]; at 57.5 µM (top of the series),-0.445% (inactive)
same,max response,[16]; [21],21.4%
same,max response,[16]; [22],19.3%
O=C1CC2(CCCC2)CC(=O)N1CCCCN1CCN(c2ncccn2)CC1,outcome,[19],inactive
same,"activity change, negative = inhibition",[16]; at 25.7 µM (top of the series),0.205% (inactive)
same,"activity change, negative = inhibition",[16]; at 57.5 µM (top of the series),-2.21% (inactive)
same,max response,[16]; [21],-26.7% and -71.1%
same,max response,[16]; [22],-24.8% and -67.1%
Cc1ccc(N=CN(C)C=Nc2ccc(C)cc2C)c(C)c1,"activity change, negative = inhibition",[16]; at 57.5 µM (top of the series),14.3% (inactive)
same,max response,[16]; [21],10.9%
same,max response,[16]; [22],26.2%
CC(N)C(=O)OC(C)(C)Cc1ccc(Cl)cc1 (stereo unspecified),outcome,[20],inactive
same,"activity change, negative = inhibition",[16]; at 57.5 µM (top of the series),9.94% (inactive)
same,max response,[16]; [21],6.48%
same,max response,[16]; [22],18.3%
NC(N)=NC(=O)c1nc(Cl)c(N)nc1N,outcome,[19],inactive
same,"activity change, negative = inhibition",[16]; at 25.7 µM (top of the series),-0.295% (inactive)
same,"activity change, negative = inhibition",[16]; at 57.5 µM (top of the series),-0.935% (inactive) and 5.62% (inactive)
same,max response,[16]; [21],12.3% and 6.32% and 9.51%
same,max response,[16]; [22],15.3% and 5.93% and 17.9%
COC(=O)C1=C(C)NC(C)=C(C(=O)OC)C1c1ccccc1[N+](=O)[O-],Potency,[3],39.8 µM (active)
same,Potency,[5],39.8 µM (active)
same,Potency,[11],50.1 µM (active)
same,Potency,[12],39.8 µM (active)
same,Potency,[14],50.1 µM (active)
same,Potency,[15],39.8 µM (active)
same,outcome,[19],inactive
same,"activity change, negative = inhibition",[16]; at 25.7 µM (top of the series),-3.56% (inactive)
same,"activity change, negative = inhibition",[16]; at 57.5 µM (top of the series),-18.3% (inactive)
same,max response,[16]; [21],-12.4% and 9.66%
same,max response,[16]; [22],-15.8% and -7.21%
CCNc1nc(Cl)nc(NCC)n1,"activity change, negative = inhibition",[16]; at 57.5 µM (top of the series),6.1% (inactive)
same,max response,[16]; [21],11.4%
same,max response,[16]; [22],16.8%
CCCn1cnc2c1c(=O)n(CCCCC(C)=O)c(=O)n2C,outcome,[19],inactive
Cc1[nH]c(=O)c(C#N)cc1-c1ccc2nccn2c1,outcome,[19],inactive
OCCN1CCN(CCCN2c3ccccc3C=Cc3ccccc32)CC1,outcome,[19],inactive
O=C(Nc1ccc([N+](=O)[O-])cc1Cl)c1cc(Cl)ccc1O,outcome,[19],inactive
CNC[C@H](O)c1ccc(O)c(O)c1,outcome,[19],inactive
